Data taken from PubChem BioAssay AID1903 (Southern Research Specialized Biocontainment Screening …, 2009).
Screen size: about 310,000 compounds; about 1,200 (0.39%) were called active. No rule for the calls is given here. Only a sample is shown. Entries with a potency or affinity are not part of this list.

What follows are compounds tested against Large T antigen (Simian virus 40) (UniProt P03070) (assay: SV40 large T antigen inhibitors, biochemical (AID 1903)). Settings: SV40 large T antigen ATPase/helicase inhibition assay; at 20 µM; hits give high values.
Sequence of Large T antigen (Simian virus 40) (P03070 whole entry, looked up): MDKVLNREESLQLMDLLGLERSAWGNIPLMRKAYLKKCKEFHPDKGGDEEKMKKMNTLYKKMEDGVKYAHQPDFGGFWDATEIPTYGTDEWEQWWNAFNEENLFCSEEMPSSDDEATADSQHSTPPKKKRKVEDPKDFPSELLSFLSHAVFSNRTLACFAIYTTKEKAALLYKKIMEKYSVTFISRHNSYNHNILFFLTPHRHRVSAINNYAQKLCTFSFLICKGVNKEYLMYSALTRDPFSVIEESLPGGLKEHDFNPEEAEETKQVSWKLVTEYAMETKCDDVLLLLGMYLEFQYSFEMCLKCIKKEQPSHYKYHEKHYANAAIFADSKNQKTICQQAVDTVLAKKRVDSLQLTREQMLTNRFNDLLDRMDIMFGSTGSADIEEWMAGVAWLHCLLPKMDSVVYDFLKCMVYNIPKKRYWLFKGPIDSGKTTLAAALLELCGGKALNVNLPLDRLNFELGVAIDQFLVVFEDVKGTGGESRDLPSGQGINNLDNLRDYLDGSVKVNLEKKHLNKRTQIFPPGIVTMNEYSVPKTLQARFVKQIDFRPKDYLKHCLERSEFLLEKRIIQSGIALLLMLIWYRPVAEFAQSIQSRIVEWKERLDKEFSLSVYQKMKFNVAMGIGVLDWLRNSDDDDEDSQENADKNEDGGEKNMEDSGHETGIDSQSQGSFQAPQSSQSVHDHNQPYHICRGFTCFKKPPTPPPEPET

inhibition, inactive:
COc1ccc(-c2nc3cc(C)ccn3c2NC(=O)c2ccccc2OC)cc1 9.33%, COc1ccc(NC(=O)CSCC(=O)NCCc2ccccn2)cc1 0.35%, CNCCc1ccccn1 13.3%, COCCN1Cc2cccc(C(=O)Nc3cccnc3)c2C1=O 1.93%, COc1cccc(CC(=O)OCC(=O)N(C)CC(=O)Nc2ccc(Cl)c(C(F)(F)F)c2)c1 5.39%, CCOc1ccccc1N(CC(=O)NC1CCCCC1)C(=O)CCC(=O)Nc1cc(C)ccn1 -4.71%, Brc1ccc(-c2csc(NNC3=NCCCCC3)n2)cc1 21.1%, c1ccc(-c2csc(NC3=NCCCCC3)n2)cc1 -1.35%, O=C1NC(=O)/C(=C/c2ccc(N3CCOCC3)o2)N1 35.9%, O=C1NC(=O)/C(=C\c2ccc(N3CCOCC3)o2)N1 12.2%, COC(=O)CN1C(=O)S/C(=C/c2ccc(N3CCCCC3)o2)C1=O 22.2%, CCOC(=O)CN1C(=O)S/C(=C/c2ccc(N3CCCCC3)o2)C1=O -40.7%, COc1ccc(-c2cn(Cc3ccc(C(N)=O)cc3)c(CCN)n2)cc1 15.2%, CCc1ccc(N2CC(C(=O)Nc3cc(C)on3)CC2=O)cc1 (stereo not drawn) 7.18%, COc1ccc(S(=O)(=O)N2CCc3cc4c(cc3C2C)OCCCO4)cc1 (stereo not drawn) -0.77%, O=C(/C=C/c1cccc([N+](=O)[O-])c1)NCC1CCCO1 (stereo not drawn) 1.2%, CCNc1c(NC(=O)C2CCC(C)CC2)c(=O)oc2ccccc12 (stereo not drawn) 7.89%, N#CCn1nnc(-c2ccc3c(c2)OCO3)n1 5.17%, COc1cc2nc(C3CCC3)nc(N3CCN(c4ccccn4)CC3)c2cc1OC 3.99%, CC(C)(C)OC(=O)N/N=C\c1ccc([N+](=O)[O-])s1 9.37%, O=C(N/N=C/c1ccc(N2CCOCC2)s1)c1ccccc1Br 28.7%, Clc1cccc(N/N=C/c2ccc(N3CCOCC3)s2)c1 0.11%, O=C(N/N=C/c1ccc(N2CCOCC2)s1)c1ccccc1Cl 19.1%, Cc1cc(-c2cc(-c3ccc(Cl)cc3)on2)nc(NCC2CC2)n1 19.1%, COC(C/C=C/[C@@H](O)[C@H](C)OCc1ccccc1)OC 7.24%, COc1cc2[nH]c(=O)n(CCCCCC(=O)NCCCN3CCOCC3)c(=O)c2cc1OC 9.95%, Nc1c(N)c2ccccc2oc1=O 3.21%, O=C1CCC(C(=O)NCCN2C(=O)S/C(=C\c3cccnc3)C2=O)=NN1 9.31%, COc1cc(/C=C2/NC(=O)N(CC(=O)Nc3cccc(C)c3)C2=O)ccc1OCC(N)=O 6.55%, CCOC(=O)c1[nH]c2ccccc2c1N=CN(CC)CC 13.2%, CCOC(=O)c1[nH]c2ccccc2c1NC(=S)Nc1ccccc1C 35.3%, CCCn1c(SCc2nc(N)nc(N3CCCCC3)n2)nc2c1c(=O)n(C)c(=O)n2C 27.3%, CC1=NOC(=O)/C1=C\c1ccc(-c2ccc(Br)cc2C(=O)O)o1 37.7%, CC1=NOC(=O)/C1=C\c1ccc(-c2cccc(Cl)c2)o1 2.49%, O=C(O)c1cc(-c2ccc(/C=C3\NC(=O)N(c4ccccc4)C3=O)o2)ccc1Cl 22.8%, CC1=NOC(=O)/C1=C/c1ccc(-c2ccc(Cl)cc2)o1 29.9%, CC(C)N1C(=O)S/C(=C\c2ccc(-c3ccc(Cl)c(C(=O)O)c3)o2)C1=O 31%, CC1=NOC(=O)/C1=C\c1ccc(-c2ccc(Br)cc2)o1 11.9%, Cc1ccc(NCC(=O)Nc2cccc(F)c2)cc1S(=O)(=O)N1CCCCCC1 30.7%, O=C(Cc1cccs1)Nc1nnc(SCc2ccc(C(F)(F)F)cc2)s1 21%, O=C(c1cnn2c(C(F)(F)F)cc(-c3ccccc3)nc12)N1CCOCC1 2.03%, CN(/N=C/Cc1nnnn1-c1ccc(Cl)cc1)c1ccccc1 12.9%, Fc1ccc2c(c1)C(c1ccncc1)=NNC(c1ccc(Cl)cc1)=N2 -2.03%, CCOc1ccc(S(=O)(=O)NCCC(=O)NC2CCCCC2)cc1 6.66%, CCC(C)CCN1C(N(C)C)=NC[C@@H]1CC(C)C (stereo partly drawn) -8.26%, COc1cc(OC)c(NS(=O)(=O)c2ccc(Cl)c(C(=O)OC(C)C(=O)N3CCCC3)c2)cc1Cl (stereo not drawn) 0.34%, NS(=O)(=O)c1ccc(N/N=C/c2ccc(O)cc2O)c([N+](=O)[O-])c1 14.4%, NS(=O)(=O)c1ccc(N/N=C/c2ccccn2)c([N+](=O)[O-])c1 9%, O=C(CCC1COc2ccccc2O1)NCc1ccco1 (stereo not drawn) 9.35%, Cc1cc(=O)c2c(O)c(O)ccc2o1 27.4%, CC(=O)c1cc2cc(O)ccc2o1 3.38%, O=C(CCNC(=O)C1CCN(S(=O)(=O)c2ccccc2)CC1)NCc1ccncc1 18.3%, CCCCCCn1c(N(CC)CC)nc2c1c(=O)[nH]c(=O)n2C 19.9%, Oc1ccc(/C=N/Nc2ccc(C(F)(F)F)cn2)cc1 35.9%, Oc1c(Br)cc(/C=N/Nc2ccc(Cl)nn2)cc1Br 31.9%, O=C(O)c1ccc(/C=N/Nc2ccc(C(F)(F)F)cn2)cc1 4.16%, Oc1cccc(/C=N/Nc2ccc(Cl)nn2)c1 1.08%, CCOC(=O)C1CCCN(c2c(N3CCC(N4CCCCC4)CC3)c(=O)c2=O)C1 (stereo not drawn) 0.55%, CN1CCN(S(=O)(=O)c2cccc(C(=O)Nc3ccccc3N3CCOCC3)c2)CC1 8.67%, CCC(C)NC(=O)CN(c1ccc(Cl)c(Cl)c1)S(C)(=O)=O (stereo not drawn) 2.27%, COc1cccc(OC)c1C(=O)NNS(=O)(=O)c1ccc2ccccc2c1 4.3%, O=[N+]([O-])c1ccc(Cl)cc1Sc1nc2ccccc2o1 3.7%, O=[N+]([O-])c1ccc(CSc2nc3ccccc3o2)cc1 1.36%
